# Experimental data taken from the OligoGym collection.
# Legend:
# Test in all cases: pooled miR-30 sensor sort-seq; sequence = guide strand
# Conditions in all cases: shRNA
# RPL27 = biological target: RPL27
# RPL19 = biological target: RPL19
# RPS27 = biological target: RPS27
# RPS28 = biological target: RPS28
# RPS6KA5 = biological target: RPS6KA5
# Also: reference of the scale not given here.
sequence,measurement,setting,value
TATCTTTGATCTCTTGGCGATC,sensor-assay potency score (higher = more potent),RPL27,-1.37
TTGATGATCTCCTCCTTCTTGG,sensor-assay potency score (higher = more potent),RPL19,0.222
TTCTTCACGATGACAGCTTTGC,sensor-assay potency score (higher = more potent),RPL27,-0.801
ATATCCACAGAGTACCTTGTGG,sensor-assay potency score (higher = more potent),RPL27,-0.336
TCTCTCTTCAAACTTGACCTTG,sensor-assay potency score (higher = more potent),RPL27,-0.698
TGGTGATTTTATAGCATCCTGG,sensor-assay potency score (higher = more potent),RPS27,-1.63
TGGATCGGCTCGTGTCGTCCAT,sensor-assay potency score (higher = more potent),RPS28,-1.14
TGAAGGAACATCCTTCTGTAAG,sensor-assay potency score (higher = more potent),RPS27,-1.76
TGATTTTATAGCATCCTGGGCA,sensor-assay potency score (higher = more potent),RPS27,-0.287
TTTAAGAGCAGGATCTCTGAAG,sensor-assay potency score (higher = more potent),RPL27,-0.365
TTTTACATTGCGGATGATGGAT,sensor-assay potency score (higher = more potent),RPS28,-0.481
TTATCTTTGATCTCTTGGCGAT,sensor-assay potency score (higher = more potent),RPL27,-0.525
TGCACTGTCCCTGAGAACCGGT,sensor-assay potency score (higher = more potent),RPS28,-1.07
TTGCGGATGATGGATCGGCTCG,sensor-assay potency score (higher = more potent),RPS28,-1.36
TTCCTCTTCTCCTCTTCTGGAG,sensor-assay potency score (higher = more potent),RPS27,-0.516
TAAGCCTTGCTTTTCCTCCTGT,sensor-assay potency score (higher = more potent),RPS27,0.376
AAGTCTTGATGATCTCCTCCTT,sensor-assay potency score (higher = more potent),RPL19,0.211
TCCTCTTCTCCTCTTCTGGAGA,sensor-assay potency score (higher = more potent),RPS27,-1.67
TTCACGATGACAGCTTTGCGTC,sensor-assay potency score (higher = more potent),RPL27,-0.995
TGATGGATCGGCTCGTGTCGTC,sensor-assay potency score (higher = more potent),RPS28,-1.07
AATTCCACGCGCACCTGCGTGC,sensor-assay potency score (higher = more potent),RPS28,-0.771
TTCACATCCATGAAGTAGGAAT,sensor-assay potency score (higher = more potent),RPS27,-1.13
TTTTATAGCATCCTGGGCATTT,sensor-assay potency score (higher = more potent),RPS27,-0.741
TTGTGCATGGCTAAAGACCGTG,sensor-assay potency score (higher = more potent),RPS27,-0.673
TACACTTTCACAAAAGATTTTA,sensor-assay potency score (higher = more potent),RPL27,-0.949
TTGTTCTTGCCTGTCTTGTATC,sensor-assay potency score (higher = more potent),RPL27,-1.8
TTCTTCTTGTGTTTCCTCTTCT,sensor-assay potency score (higher = more potent),RPS27,0.637
TTGGTGACCCTGGCCAGCTTGA,sensor-assay potency score (higher = more potent),RPS28,-1.2
TGTCCCTGAGAACCGGTCCTGC,sensor-assay potency score (higher = more potent),RPS28,-1.38
TTTATCTTTGATCTCTTGGCGA,sensor-assay potency score (higher = more potent),RPL27,-0.218
TAAAGTCTTGATGATCTCCTCC,sensor-assay potency score (higher = more potent),RPL19,0.336
AGGATCTCTGAAGACATCCTTA,sensor-assay potency score (higher = more potent),RPL27,-1.41
TTTTTCTCCATCAACAGTGAAA,sensor-assay potency score (higher = more potent),RPS6KA5,-1.03
TTACCTATGCCCATGTGCCTGC,sensor-assay potency score (higher = more potent),RPL19,-0.132
TTTCACATCCATGAAGTAGGAA,sensor-assay potency score (higher = more potent),RPS27,0.096
ATTGACGACAGTTTTGTCCAAG,sensor-assay potency score (higher = more potent),RPL27,-1.31
